Reference: publication PMC7826789 (International Journal of Molecular Sciences, 2021)

Columns and labels:
Settings in all cases: Compound Concentration (nM):1000
ERK4 = tested on: T1, ERK4
T1 construct: gene MAPK4

ERK5 = tested on: T2, ERK5
T2 construct: gene MAPK7

ERK8 = tested on: T3, ERK8
T3 construct: gene MAPK15

ERN1 = tested on: ERN1
FAK = tested on: T4, FAK
T4 construct: gene PTK2

FER = tested on: FER
FES = tested on: FES
FGFR1 = tested on: FGFR1
FGFR2 = tested on: FGFR2
FGFR3(G697C) = tested on: FGFR3(G697C)
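Note: KINOMEscan scanMAX binding as percent activity remaining versus control; lower means stronger binding.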

| Structure (SMILES) | Percent Control (ERK4) [%] | Percent Control (ERK5) [%] | Percent Control (ERK8) [%] | Percent Control (ERN1) [%] | Percent Control (FAK) [%] | Percent Control (FER) [%] | Percent Control (FES) [%] | Percent Control (FGFR1) [%] | Percent Control (FGFR2) [%] | Percent Control (FGFR3(G697C)) [%] |
| --- | --- | --- | --- | --- | --- | --- | --- | --- | --- | --- |
| COc1ccc2cc(-c3c(-c4ccncc4)nc(-c4ccc(S(C)(=O)=O)cc4C)n3C)ccc2c1 [SB-633825] | 74 | 89 | 100 | 74 | 85 | 77 | 81 | 73 | 73 | 86 |
| CCn1c(-c2nonc2N)nc2c(C#CC(C)(C)O)nc(OCCNC)cc21.Cl [GSK949675] | 100 | 100 | 100 | 100 | 100 | 100 | 100 | 100 | 100 | 100 |
| CCS(=O)(=O)c1ccc(OC)c(Nc2ncc(-c3cccc(F)c3)o2)c1 [GW621970X] | 100 | 100 | 100 | 100 | 100 | 100 | 100 | 25 | 22 | 7.2 |
| CCS(=O)(=O)c1ccc(OC)c(Nc2ncc(-c3cccc(OC)c3)o2)c1 [GW580509X] | 100 | 100 | 100 | 76 | 100 | 100 | 100 | 39 | 58 | 31 |
| CC1=C(C(=O)Nc2ccc3[nH]ncc3c2)C(c2ccc(Cl)c(Cl)c2)CC(=O)N1 (stereo not shown) [GSK299115A] | 100 | 100 | 90 | 80 | 100 | 97 | 96 | 90 | 73 | 94 |
| Cc1cc(O)cc(C)c1/C=C/c1cncc(C(N)=O)c1 [GW435821X] | 100 | 100 | 100 | 82 | 100 | 98 | 100 | 92 | 100 | 100 |
| Cl.O=C(Nc1ccc(Oc2ccc3[nH]c(NC(=O)c4ccccc4)nc3c2)cc1)Nc1cc(C(F)(F)F)ccc1F [GW709042A] | 91 | 94 | 64 | 100 | 100 | 77 | 94 | 76 | 68 | 100 |
| COc1cccc(-c2c[nH]c3c(N/N=C/c4ccncc4)ncnc23)c1 [GW814408X] | 8.3 | 100 | 2 | 100 | 100 | 100 | 100 | 100 | 100 | 100 |
| COC(=O)Nc1nc2ccc(Oc3ccc(NC(=O)Nc4cc(C(F)(F)F)ccc4F)cc3)cc2s1.Cl [GW693917A] | 95 | 100 | 8.5 | 56 | 92 | 100 | 88 | 51 | 30 | 59 |
| COc1cc(N2CCN(C(C)C)CC2)ccc1Nc1nc(Nc2ccc(F)cc2C(=O)NC[C@@H](O)CO)c2cc[nH]c2n1 [GSK1392956A] | 100 | 99 | 100 | 43 | 4.5 | 43 | 58 | 100 | 97 | 98 |
| NS(=O)(=O)c1ccc(N/N=C2\C(=O)Nc3ccc(C(=O)NCCc4c[nH]cn4)cc32)cc1 [GW300660X] | 100 | 100 | 18 | 82 | 100 | 100 | 100 | 100 | 100 | 100 |
| NS(=O)(=O)c1ccc(N/N=C2\C(=O)Nc3ccc(-c4cnco4)cc32)cc1 [GW276655] | 100 | 98 | 23 | 89 | 68 | 91 | 86 | 85 | 100 | 78 |
| Cl.O=S1CCN(Cc2ccc(-c3ccc4ncnc(Nc5ccc(OCc6ccccc6)c(F)c5)c4c3)o2)CC1 [GW576924A] | 100 | 100 | 100 | 100 | 100 | 100 | 100 | 100 | 100 | 100 |
| COc1cc2ncnc(Nc3ccc4c(cnn4Cc4ccccc4)c3)c2cc1OC.Cl [GW282449A] | 100 | 100 | 100 | 96 | 100 | 100 | 100 | 100 | 100 | 100 |
| Cl.O=C(Nc1ccc(Oc2ccc3[nH]c(NC(=O)c4ccco4)nc3c2)cc1)Nc1cc(C(F)(F)F)ccc1F [GW683134A] | 100 | 100 | 34 | 89 | 100 | 92 | 100 | 64 | 36 | 69 |
| COc1cc(/C=N/Nc2ncnc3[nH]ncc23)ccc1O [GW578748X] | 72 | 100 | 93 | 53 | 100 | 100 | 100 | 81 | 100 | 88 |
| O=C(Nc1n[nH]c2nc(-c3ccc(O)cc3)c(Br)cc12)C1CC1 [SB-725317] | 100 | 2.4 | 27 | 93 | 100 | 100 | 100 | 100 | 100 | 100 |
| CN(C)c1cc2c(Nc3ccc4c(cnn4Cc4ccccc4)c3)ncnc2cn1 [GW282974X] | 100 | 100 | 87 | 52 | 85 | 100 | 81 | 97 | 97 | 93 |
| Cl.O=C(O[C@H]1CN[C@H](C#Cc2cc3ncnc(Nc4ccc5c(cnn5Cc5ccccc5)c4)c3s2)C1)N1CCOCC1 [GSK200398A] | 99 | 89 | 90 | 88 | 96 | 94 | 95 | 100 | 100 | 86 |
| COc1ccc(COc2ccc(Cc3cnc(N)nc3N)cc2OC)cc1 [GW632580X] | 100 | 100 | 100 | 88 | 100 | 81 | 82 | 67 | 99 | 89 |

| Structure (SMILES) | Percent Control (ERK4) [%] | Percent Control (ERK5) [%] | Percent Control (ERK8) [%] | Percent Control (ERN1) [%] | Percent Control (FAK) [%] | Percent Control (FER) [%] | Percent Control (FES) [%] | Percent Control (FGFR1) [%] | Percent Control (FGFR2) [%] | Percent Control (FGFR3(G697C)) [%] |
| --- | --- | --- | --- | --- | --- | --- | --- | --- | --- | --- |
| COc1ccc2c(-c3ccnc(Nc4cccc(OC(F)(F)F)c4)n3)cnn2n1 [GW810372X] | 100 | 100 | 3.6 | 100 | 100 | 100 | 100 | 91 | 100 | 75 |
| CC1=C(C(=O)Nc2ccc3[nH]ncc3c2)C(c2ccc3ccccc3c2)CC(=O)N1 (stereo not shown) [GSK270822A] | 100 | 100 | 100 | 78 | 100 | 77 | 84 | 72 | 66 | 78 |
| Nc1ncnc2occ(-c3ccc(NC(=O)Nc4cc(C(F)(F)F)ccc4F)cc3)c12 [GW770249X] | 100 | 100 | 2.4 | 88 | 9.7 | 87 | 100 | 32 | 31 | 78 |
| COc1cc(C=NNc2ncnc3c2cnn3-c2ccccc2)ccc1O [GW513184X] | 37 | 100 | 22 | 100 | 100 | 100 | 100 | 100 | 100 | 100 |
| C/C(Nc1ccc(S(N)(=O)=O)cc1)=C1/C(=O)Nc2ccccc21 [GW335962X] | 100 | 100 | 100 | 88 | 93 | 88 | 84 | 86 | 93 | 100 |
| O=C1Nc2ccc(C(=O)c3ccco3)cc2C1=Cc1cc(Cl)c(O)c(Cl)c1 [GW406108X] | 100 | 100 | 100 | 66 | 100 | 100 | 99 | 100 | 75 | 100 |
| CN(C)CCNC(=O)Nc1ccc(N(C)c2ccnc(Nc3ccc(CS(C)(=O)=O)cc3)n2)cc1.Cl [GW830900A] | 93 | 100 | 78 | 72 | 49 | 100 | 100 | 100 | 94 | 100 |
| CN1CCN(C(=O)c2ccc(NC(=O)Nc3ccc(N(C)c4ccnc(Nc5ccc(CS(C)(=O)=O)cc5)n4)cc3)cc2)CC1.Cl [GW830263A] | 100 | 100 | 25 | 25 | 36 | 46 | 67 | 100 | 99 | 100 |
| NS(=O)(=O)c1ccc(N/N=C2\C(=O)Nc3ccc(Cl)cc32)cc1 [GW280670X] | 100 | 100 | 59 | 100 | 100 | 90 | 100 | 100 | 100 | 100 |
| COc1cc(C)c(N(C)C(=O)CN(C)C)cc1Nc1nc(Nc2cccc(F)c2C(N)=O)c2cc[nH]c2n1 [GSK2219385] | 92 | 100 | 95 | 100 | 100 | 91 | 97 | 100 | 82 | 88 |
| NS(=O)(=O)c1ccc(N/N=C2\C(=O)Nc3ccc(C(=O)NCc4ccncc4)cc32)cc1 [GW300657X] | 100 | 39 | 4 | 57 | 86 | 100 | 100 | 91 | 80 | 100 |
| NS(=O)(=O)c1ccc(Nc2ncc(-c3ccccc3)o2)cc1 [GW572399X] | 100 | 100 | 28 | 100 | 100 | 100 | 100 | 100 | 100 | 100 |
| COc1ccc2[nH]c3c4[nH]c5ccc(OC)cc5c4c4c(c3c2c1)C(=O)NC4=O [GW296115X] | 74 | 69 | 58 | 93 | 85 | 58 | 86 | 100 | 88 | 100 |
| C[C@@H](Oc1cc(-n2cnc3ccc(OC4CCN(C)CC4)cc32)sc1C(N)=O)c1ccccc1Cl [GSK579289A] | 98 | 96 | 100 | 55 | 50 | 100 | 85 | 67 | 89 | 61 |
| COc1cc2ncn(-c3cc(O[C@H](C)c4ccccc4Cl)c(C(N)=O)s3)c2cc1OC [GSK237701A] | 100 | 100 | 84 | 88 | 100 | 100 | 95 | 65 | 58 | 63 |
| COc1cccc(-n2ncc3c(N/N=C/c4ccncc4)ncnc32)c1 [GW784752X] | 58 | 100 | 17 | 72 | 100 | 100 | 100 | 87 | 100 | 92 |
| CC(C)COC(=O)c1ccc2c(c1)/C(=C/Nc1ccc(S(N)(=O)=O)cc1)C(=O)N2 [GW416981X] | 100 | 100 | 1.8 | 100 | 100 | 100 | 100 | 100 | 100 | 100 |
| COc1ccccc1-c1cc(/C=C2\C(=O)Nc3ncc(Br)cc32)cc(Br)c1O [GW442130X] | 100 | 100 | 100 | 100 | 97 | 100 | 100 | 100 | 100 | 100 |
| CCc1ccc(Oc2nccc(-c3c(-c4ccc(F)cc4)ncn3C3CCNCC3)n2)cc1 [SB-242719] | 100 | 100 | 100 | 75 | 100 | 67 | 97 | 100 | 100 | 91 |
| Cl.c1ccc(Cc2nc3ccc(Nc4ncnc5ccccc45)cc3[nH]2)cc1 [GR269666A] | 100 | 100 | 92 | 93 | 100 | 88 | 100 | 100 | 100 | 100 |
